Test results published in PubChem BioAssay (Tox21).
Inconclusive results are not listed. Active and inactive are the calls of the source. Calls come from the whole dose curve; as a rule, active = well fitted curve in the direction sought with a large enough effect in the repeat runs; inconclusive = weak or mixed curves; inactive = no such curve, though single readings can be large; an effect the other way counts as inactive or inconclusive.

Columns and labels:
[1] = A CellTox Green Cytotoxicity Assay to monitor cytotoxicity in HEK293 cells - 40 hour (AID 1224871); note: nearly all actives have a fitted effect of over 45% in size
In short: (§1)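 Cells (HEK293, 600/well) and dye reagent are dispensed together. After 5 h at 37 C, 23 nL compound is pinned in. Plates stay at 37 C for 40 h with fluorescence read at 0h, 8h, 16h, 24h, 32h and 40h.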

[2] = qHTS RealTime-Glo MT Cell Viability Assay in HEK293 cells - 16 hour (AID 1224872); note: nearly all actives have a fitted effect of over 50% in size; note: potency is the fitted concentration of half-maximal effect
In short: (§2)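 Homogeneous bioluminescent viability format in HEK293 cells (600 cells/well). Following 5 h at 37 C/5% CO2, 23 nL compound was pintooled; the signal was measured repeatedly during 40 h incubation.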

[3] = qHTS RealTime-Glo MT Cell Viability Assay in HepG2 cells - 8 hour (AID 1224873); note: nearly all actives have a fitted effect of over 55% in size
In short: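 HepG2 cells (600/well) mixed with RealTime-Glo MT reagent, settled 5 h at 37 C/5% CO2 before compound addition. Nonlytic NanoLuc luminescence from viable-cell prosubstrate reduction read repeatedly during 40 h treatment at 37 C.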

[4] = qHTS RealTime-Glo MT Cell Viability Assay in HEK293 cells - 40 hour (AID 1224874); conditions: RealTime-Glo luminescence; max response: stronger effect = lower value; note: nearly all actives have a fitted effect of over 50% in size; note: potency is the fitted concentration of half-maximal effect
In short: (§3)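 Real-time viability in HEK293: signal arises when living cells convert a prosubstrate for NanoLuc in the medium, so luminescence tracks viable cell number. Compound (23 nL, DMSO) added 5 h post-seeding; kinetic reads at 0–40 h, 37 C.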

[5] = A CellTox Green Cytotoxicity Assay to monitor cytotoxicity in HepG2 cells - 16 hour (AID 1224876); note: nearly all actives have a fitted effect of over 45% in size
In short: (§4)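 Cells and non-lytic dye reagent are dispensed together (600 HepG2 cells/well) and incubated 5 h before DMSO compound transfer. Kinetic fluorescence is then recorded in the same wells during 40 h at 37 C.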

[6] = qHTS RealTime-Glo MT Cell Viability Assay in HepG2 cells - 32 hour (AID 1224877); note: nearly all actives have a fitted effect of over 55% in size; note: potency is the fitted concentration of half-maximal effect
In short: (§5)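 Cell number in HepG2 cultures estimated from NanoLuc luminescence generated by metabolic reduction of a prosubstrate by living cells. The homogeneous, nonlytic format allowed repeated reads at 0, 8, 16, 24, 32 and 40 h of compound exposure.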

[7] = A CellTox Green Cytotoxicity Assay to monitor cytotoxicity in HepG2 cells - 24 hour (AID 1224878); note: nearly all actives have a fitted effect of over 45% in size
In short: as §4

[8] = A CellTox Green Cytotoxicity Assay to monitor cytotoxicity in HepG2 cells - 40 hour (AID 1224879); note: nearly all actives have a fitted effect of over 40% in size
In short: as §4

[9] = qHTS RealTime-Glo MT Cell Viability Assay in HEK293 cells - 0 hour (AID 1224880); note: top concentration of the series differs between compounds; nearly all actives have a fitted effect of over 45% in size
In short: as §3

[10] = A CellTox Green Cytotoxicity Assay to monitor cytotoxicity in HEK293 cells - 32 hour (AID 1224881); note: nearly all actives have a fitted effect of over 40% in size
In short: as §1

[11] = A CellTox Green Cytotoxicity Assay to monitor cytotoxicity in HepG2 cells - 0 hour (AID 1224882); note: nearly all actives have a fitted effect of over 35% in size; note: potency is the fitted concentration of half-maximal effect
In short: as §4

[12] = A CellTox Green Cytotoxicity Assay to monitor cytotoxicity in HepG2 cells - 32 hour (AID 1224883); note: nearly all actives have a fitted effect of over 50% in size
In short: as §4

[13] = qHTS RealTime-Glo MT Cell Viability Assay in HepG2 cells - 16 hour (AID 1224885); note: nearly all actives have a fitted effect of over 50% in size
In short: as §5

[14] = qHTS RealTime-Glo MT Cell Viability Assay in HEK293 cells - 24 hour (AID 1224886); note: nearly all actives have a fitted effect of over 50% in size; note: potency is the fitted concentration of half-maximal effect
In short: as §2

[15] = A CellTox Green Cytotoxicity Assay to monitor cytotoxicity in HEK293 cells - 16 hour (AID 1224888); note: nearly all actives have a fitted effect of over 35% in size
In short: as §1

[16] = qHTS RealTime-Glo MT Cell Viability Assay in HepG2 cells - 0 hour (AID 1224889); note: nearly all actives have a fitted effect of over 50% in size
In short: as §5

[17] = A CellTox Green Cytotoxicity Assay to monitor cytotoxicity in HEK293 cells - 24 hour (AID 1224875)
In short: as §1

[18] = A CellTox Green Cytotoxicity Assay to monitor cytotoxicity in HEK293 cells - 8 hour (AID 1224884); note: nearly all actives have a fitted effect of over 35% in size
In short: as §1

[19] = qHTS RealTime-Glo MT Cell Viability Assay in HEK293 cells - 8 hour (AID 1224887); note: nearly all actives have a fitted effect of over 50% in size; note: potency is the fitted concentration of half-maximal effect
In short: as §3

[20] = A CellTox Green Cytotoxicity Assay to monitor cytotoxicity in HepG2 cells - 8 hour (AID 1224890); note: nearly all actives have a fitted effect of over 45% in size
In short: as §4
% is set by controls: 0 for no effect and ±100 for the full control effect.

C#CCOC(=O)[C@@H](C)Oc1ccc(Oc2ncc(Cl)cc2F)cc1
inactive: Potency [1] | Potency [2] | Potency [3] | max response [4] -16.3% | Potency [5] | Potency [6] | Potency [7] | Potency [8] | Potency [9] | Potency [10] | Potency [11] | Potency [12] | Potency [13] | Potency [14] | Potency [15] | Potency [16]

O=C(O)[C@@H]1[C@H]2C[C@H]3c4[nH]c5ccccc5c4CCN3C[C@@H]2CC[C@@H]1O
active: Potency [11] 10.7 µM
inactive: Potency [1] | Potency [2] | Potency [3] | max response [4] 1.89% | Potency [17] | Potency [6] | Potency [9] | Potency [10] | Potency [18] | Potency [13] | Potency [14] | Potency [15] | Potency [16]

CCOc1nc2cccc(C(=O)O)c2n1Cc1ccc(-c2ccccc2-c2nn[nH]n2)cc1
inactive: Potency [1] | Potency [2] | Potency [3] | max response [4] 9.75% | Potency [5] | Potency [6] | Potency [7] | Potency [8] | Potency [10] | Potency [11] | Potency [12] | Potency [18] | Potency [13] | Potency [14] | Potency [19] | Potency [15] | Potency [16] | Potency [20]

CN1CCC[C@@H]1c1cccnc1
inactive: Potency [1] | Potency [2] | Potency [3] | max response [4] 7.25% | Potency [17] | Potency [6] | Potency [7] | Potency [8] | Potency [9] | Potency [10] | Potency [11] | Potency [12] | Potency [18] | Potency [13] | Potency [14] | Potency [19] | Potency [15] | Potency [16]

Oc1ccc(C(O)CNCCCCCCNCC(O)c2ccc(O)c(O)c2)cc1O (stereo unspecified)
inactive: Potency [1] | Potency [2] | Potency [3] | max response [4] 1.45% | Potency [17] | Potency [6] | Potency [7] | Potency [8] | Potency [10] | Potency [11] | Potency [12] | Potency [18] | Potency [14] | Potency [19] | Potency [15] | Potency [16] | Potency [20]

CCCCCCCCCCCCCCCC(=O)OC/C=C(C)/C=C/C=C(C)/C=C/C1=C(C)CCCC1(C)C
inactive: Potency [1] | Potency [2] | Potency [3] | max response [4] -5.46% | Potency [5] | Potency [6] | Potency [7] | Potency [8] | Potency [9] | Potency [10] | Potency [11] | Potency [12] | Potency [18] | Potency [14] | Potency [19] | Potency [15] | Potency [16]

CC(C)(C)c1cc(O)c(C(C)(C)C)cc1O
inactive: Potency [1] | Potency [3] | Potency [17] | Potency [6] | Potency [8] | Potency [9] | Potency [10] | Potency [11] | Potency [12] | Potency [18] | Potency [15] | Potency [16] | Potency [20]
active: Potency [2] 17.4 µM | Potency [4] 30.9 µM | Potency [14] 21.9 µM | Potency [19] 15.5 µM

O=C(O)C1CCC(C(=O)O)CC1 (stereo unspecified)
inactive: Potency [1] | Potency [2] | Potency [3] | max response [4] -2.66% | Potency [17] | Potency [6] | Potency [7] | Potency [8] | Potency [9] | Potency [10] | Potency [11] | Potency [12] | Potency [18] | Potency [13] | Potency [14] | Potency [19] | Potency [15] | Potency [16] | Potency [20]

CCC(=O)OC(C)(C)C1CC=C(C)CC1 (stereo unspecified)
inactive: Potency [1] | Potency [2] | Potency [3] | max response [4] -0.19% | Potency [17] | Potency [6] | Potency [7] | Potency [8] | Potency [9] | Potency [10] | Potency [11] | Potency [12] | Potency [18] | Potency [14] | Potency [19] | Potency [15] | Potency [16] | Potency [20]

CCc1nn(C2CCCCC2)c2cc(C3(C#N)CCC(C(=O)O)CC3)ccc12 (stereo unspecified)
inactive: Potency [1] | Potency [2] | Potency [3] | max response [4] 0.457% | Potency [17] | Potency [6] | Potency [7] | Potency [8] | Potency [9] | Potency [10] | Potency [11] | Potency [12] | Potency [14] | Potency [19] | Potency [15] | Potency [16] | Potency [20]

CC[C@H](C)[C@@H](C(=O)O)n1sc2ccccc2c1=O
inactive: Potency [1] | Potency [2] | Potency [3] | max response [4] -0.529% | Potency [17] | Potency [7] | Potency [8] | Potency [9] | Potency [10] | Potency [11] | Potency [12] | Potency [13] | Potency [14] | Potency [19] | Potency [15] | Potency [16] | Potency [20]
active: Potency [6] 49 µM

CC(C)CCCC(C)CCO (stereo unspecified)
inactive: Potency [1] | Potency [2] | Potency [3] | max response [4] 14.4% | Potency [17] | Potency [8] | Potency [9] | Potency [10] | Potency [11] | Potency [18] | Potency [13] | Potency [14] | Potency [15] | Potency [16]

CC(C)c1ccccc1C(C)C
inactive: Potency [1] | Potency [2] | Potency [3] | max response [4] -23.5% | Potency [5] | Potency [6] | Potency [7] | Potency [8] | Potency [9] | Potency [10] | Potency [11] | Potency [12] | Potency [18] | Potency [13] | Potency [14] | Potency [19] | Potency [15] | Potency [16] | Potency [20]

CC(=O)O[C@H]1C[C@@H]2CC[C@@H]3[C@H](CC[C@@]4(C)[C@H]3C[C@H]([N+]3(C)CCCCC3)[C@@H]4OC(C)=O)[C@@]2(C)C[C@@H]1N1CCCCC1
inactive: Potency [1] | Potency [2] | Potency [3] | max response [4] 3.64% | Potency [5] | Potency [6] | Potency [7] | Potency [8] | Potency [9] | Potency [10] | Potency [11] | Potency [12] | Potency [18] | Potency [14] | Potency [19] | Potency [15] | Potency [16] | Potency [20]

OC(CCN1CCCCC1)(c1ccccc1)C1CCCCC1 (stereo unspecified)
inactive: Potency [1] | Potency [2] | Potency [3] | max response [4] -21.9% | Potency [17] | Potency [7] | Potency [8] | Potency [10] | Potency [11] | Potency [12] | Potency [18] | Potency [13] | Potency [19] | Potency [15] | Potency [16] | Potency [20]

CN(C)CCCNCCCN
inactive: Potency [1] | Potency [2] | Potency [3] | max response [4] 24.4% | Potency [17] | Potency [6] | Potency [9] | Potency [10] | Potency [11] | Potency [13] | Potency [14] | Potency [19] | Potency [15] | Potency [16] | Potency [20]

OCCC1CCCCN1 (stereo unspecified)
inactive: Potency [1] | Potency [2] | Potency [3] | max response [4] -19.6% | Potency [5] | Potency [6] | Potency [7] | Potency [8] | Potency [9] | Potency [10] | Potency [11] | Potency [12] | Potency [18] | Potency [14] | Potency [19] | Potency [15] | Potency [16] | Potency [20]

CC1(C)[C@H]2CC[C@]1(C)[C@H](O)C2
inactive: Potency [1] | Potency [2] | Potency [3] | max response [4] -5.57% | Potency [17] | Potency [6] | Potency [7] | Potency [8] | Potency [10] | Potency [11] | Potency [12] | Potency [18] | Potency [13] | Potency [14] | Potency [19] | Potency [15] | Potency [16]
